Each structure is given as a SMILES string. Calls of active or inactive are those of the source. How the source made its calls: active means hit-call score of the fitted dose curve at least 0.9, where 1 is the maximum; inactive means score below 0.9.

Read-out in one experiment: UDP glucuronosyltransferase (UGT1A1), UGT1A1 (gene 54658)
In words: LTEA_HepaRG_UGT1A1: Life Technologies and Expression Analysis (LTEA) Assay for UDP glucuronosyltransferase (UGT1A1) using HepaRG (AID 2283538). As to conditions: mRNA level, 48 h; actives raise or lower the signal. The procedure, abridged: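 Differentiated human HepaRG cells in serum-free induction medium were exposed in duplicate for 48 h to eight half-log concentrations up to 100 uM in 0.5% DMSO. UGT1A1 mRNA was quantified by TaqMan qRT-PCR, normalized to ACTB, GAPDH and POLR2A, and fitted bidirectionally against DMSO.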
For the compound `Clc1ccc(C(Cl)(Cl)Cl)cc1`, the compound was called inactive. For `CCCCCCCCCc1ccc(O)cc1`, the concentration at half-maximal activity (AC50) is 32.5 µM (active). Turning to `NS(=O)(=O)C(F)(F)C(F)(F)C(F)(F)C(F)(F)C(F)(F)C(F)(F)C(F)(F)C(F)(F)F`, the AC50 was 10.1 µM (active). Turning to `CC(C)(O)C(=O)Nc1ccc([N+](=O)[O-])c(C(F)(F)F)c1`, the compound was called inactive. As to `O=C(O)C(F)(F)C(F)(F)C(F)(F)C(F)(F)C(F)(F)F`, the outcome was inactive. For `O=S(=O)(O)C(F)(F)C(F)(F)C(F)(F)C(F)(F)F`, the outcome was inactive.

In the case of `ClC1=C(Cl)[C@]2(Cl)[C@@H]3[C@H]4C[C@H]([C@@H]5O[C@H]45)[C@@H]3[C@@]1(Cl)C2(Cl)Cl`, the AC50 was 2.04 µM (active). For `Cc1cc2c3c(c1)C(c1ccccc1)=N[C@@H](NC(=O)c1ccncc1)C(=O)N3CC2`, the AC50 was 4.99 µM (active).

With `N#Cc1ccc(N(CC(N)=O)CC(F)(F)F)cc1C(F)(F)F`, the AC50 is 22.6 µM (active). As for `Cc1ccc(O)c(C)c1`, the compound was called inactive. The same measure, in the same setting: as for `CCCN(CCC)N=O`, the entry is “inactive”. Same read-out and setting: for `CN(C)c1nc(=O)n(C2CCCCC2)c(=O)n1C` the value was “inactive”; for `COS(=O)(=O)OC`, “inactive”.

With `CCCCCCOC(=O)c1ccccc1C(=O)OCCCCCC`, the concentration at half-maximal activity (AC50) is 62 µM (active). The same measure, in the same setting: for `O=C(O)C(F)(F)C(F)(F)C(F)(F)C(F)(F)C(F)(F)C(F)(F)C(F)(F)C(F)(F)C(F)(F)F` the value was 36.2 µM (active); for `CO/C=C(/C(=O)OC)c1ccccc1COc1cccc(C(F)(F)F)n1`, 20.5 µM (active). In the case of `O=NN(c1ccccc1)c1ccccc1`, the call was inactive. As to `CCC(C)(CC)c1cc(NC(=O)c2c(OC)cccc2OC)on1`, the AC50 is 2.8 µM (active).

As for `CC#Cc1cc(C)nc(Nc2ccccc2)n1`, the AC50 is 8.68 µM (active). Turning to `C[C@]12CCC(=O)C=C1CC[C@@H]1[C@@H]2CC[C@@]2(C)[C@H]1CC[C@]2(C)O`, the AC50 is 10.9 µM (active). For `ClC1=C(Cl)[C@]2(Cl)[C@@H]3[C@@H]4C[C@@H]([C@H]5O[C@@H]45)[C@@H]3[C@@]1(Cl)C2(Cl)Cl`, the AC50 is 1.65 µM (active). Regarding `CCOP(=S)(OCC)SCSC(C)(C)C`, the compound was called inactive.

Consider `CCC(=O)O[C@H]1CC[C@H]2[C@@H]3CCC4=CC(=O)CC[C@]4(C)[C@H]3CC[C@]12C`, for which the AC50 was 5.32 µM (active). On to `CC(c1ccc(O)cc1)(c1ccc(O)cc1)c1ccc(O)cc1`, for which the AC50 was 68.9 µM (active). Consider `O=C(N[C@H]1CN2CCC1CC2)c1cc2ccoc2cn1`, for which the outcome was inactive. In the case of `O=S(=O)(O)C(F)(F)C(F)(F)C(F)(F)C(F)(F)C(F)(F)C(F)(F)F`, the AC50 is 38.6 µM (active). Consider `COc1ccc(O)c(C(C)(C)C)c1`, for which the outcome was inactive. As for `Cc1ccccc1[N+](=O)[O-]`, the result was inactive. As to `CCOC(=O)C(O)(c1ccc(Cl)cc1)c1ccc(Cl)cc1`, the half-maximal activity concentration (AC50) was 67.4 µM (active). Regarding `Oc1ccc(Cl)cc1Cl`, the compound was called inactive.

Read-out in another experiment: UDP glucuronosyltransferase (UGT1A6), UGT1A6 (gene 54578)
Briefly: LTEA_HepaRG_UGT1A6: Life Technologies and Expression Analysis (LTEA) Assay for UDP glucuronosyltransferase (UGT1A6) using HepaRG (AID 2283539). As to conditions: mRNA level, 48 h; actives raise or lower the signal. The procedure, abridged:
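HepaRG, 48 h post-plating switch to serum-free induction medium; chemical 48 h, 100 uM top, half-log x8, duplicate, 0.5% DMSO. Phenobarbital 1mM induction control. UGT1A6 mRNA by TaqMan qRT-PCR; gain/loss fit vs DMSO.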
For `Clc1ccc(C(Cl)(Cl)Cl)cc1`, the result was inactive. Take `CCCCCCCCCc1ccc(O)cc1`: the result was inactive. In the case of `NS(=O)(=O)C(F)(F)C(F)(F)C(F)(F)C(F)(F)C(F)(F)C(F)(F)C(F)(F)C(F)(F)F`, the concentration at half-maximal activity (AC50) is 13.3 µM (active). Turning to `CC(C)(O)C(=O)Nc1ccc([N+](=O)[O-])c(C(F)(F)F)c1`, the compound was called inactive. Consider `O=C(O)C(F)(F)C(F)(F)C(F)(F)C(F)(F)C(F)(F)F`, for which the call was inactive. Turning to `O=S(=O)(O)C(F)(F)C(F)(F)C(F)(F)C(F)(F)F`, the outcome was inactive. On the same count and under the same terms, as for `ClC1=C(Cl)[C@]2(Cl)[C@@H]3[C@H]4C[C@H]([C@@H]5O[C@H]45)[C@@H]3[C@@]1(Cl)C2(Cl)Cl`, the entry is “inactive”. For `Cc1cc2c3c(c1)C(c1ccccc1)=N[C@@H](NC(=O)c1ccncc1)C(=O)N3CC2`, the compound was classed as inactive. Take `N#Cc1ccc(N(CC(N)=O)CC(F)(F)F)cc1C(F)(F)F`: the result was inactive. Consider `Cc1ccc(O)c(C)c1`, for which the compound was called inactive.

Consider `CCCN(CCC)N=O`, for which the compound was called inactive. With `CN(C)c1nc(=O)n(C2CCCCC2)c(=O)n1C`, the outcome was inactive. In the case of `COS(=O)(=O)OC`, the outcome was inactive.

With `CCCCCCOC(=O)c1ccccc1C(=O)OCCCCCC`, the compound was classed as inactive.

Consider `O=C(O)C(F)(F)C(F)(F)C(F)(F)C(F)(F)C(F)(F)C(F)(F)C(F)(F)C(F)(F)C(F)(F)F`, for which the half-maximal activity concentration (AC50) was 38.6 µM (active).

For the compound `CO/C=C(/C(=O)OC)c1ccccc1COc1cccc(C(F)(F)F)n1`, the AC50 is 22.2 µM (active).

`O=NN(c1ccccc1)c1ccccc1`: the outcome was inactive. `CCC(C)(CC)c1cc(NC(=O)c2c(OC)cccc2OC)on1`: the outcome was inactive. As for `CC#Cc1cc(C)nc(Nc2ccccc2)n1`, the result was inactive.

`C[C@]12CCC(=O)C=C1CC[C@@H]1[C@@H]2CC[C@@]2(C)[C@H]1CC[C@]2(C)O`: the AC50 was 45.8 µM (active). Turning to `ClC1=C(Cl)[C@]2(Cl)[C@@H]3[C@@H]4C[C@@H]([C@H]5O[C@@H]45)[C@@H]3[C@@]1(Cl)C2(Cl)Cl`, the compound was classed as inactive. Still for that read-out and setting: for `CCOP(=S)(OCC)SCSC(C)(C)C` the value was “inactive”. Turning to `CCC(=O)O[C@H]1CC[C@H]2[C@@H]3CCC4=CC(=O)CC[C@]4(C)[C@H]3CC[C@]12C`, the result was inactive. Turning to `CC(c1ccc(O)cc1)(c1ccc(O)cc1)c1ccc(O)cc1`, the AC50 was 75.2 µM (active). On to `CCNc1nc(NC(C)C)nc(SC)n1`, for which the compound was called inactive. With `O=C(N[C@H]1CN2CCC1CC2)c1cc2ccoc2cn1`, the compound was called inactive. Regarding `O=S(=O)(O)C(F)(F)C(F)(F)C(F)(F)C(F)(F)C(F)(F)C(F)(F)F`, the call was inactive. Same read-out and setting: for `COc1ccc(O)c(C(C)(C)C)c1` the value was “inactive”.

With `Cc1ccccc1[N+](=O)[O-]`, the result was inactive. In the case of `CCOC(=O)C(O)(c1ccc(Cl)cc1)c1ccc(Cl)cc1`, the result was inactive. Consider `Oc1ccc(Cl)cc1Cl`, for which the compound was classed as inactive.

Broadly, the AC50 is the concentration giving half of the maximal activity seen.
